About 83,000 compounds went through this panel and 20% of them were active in at least one assay; those are over-represented in the sample as a whole.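 Step 1: grow cells in 96-well plates. Step 2: add test compound at a single concentration. Step 3: incubate 48 h. Step 4: record percent growth.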 Unmarked numbers belong to inactive results. The source made the active and inactive calls. How the source made its calls: active means growth percent below 10; inactive means the rest.
These compounds were tested on MDA-MB-231 breast (assay: NCI-60 one-dose screen, 48 h (100 = growth as untreated, 0 = no growth, -100 = all killed)). Conditions: 10 µM.

Row | Structure (SMILES) | growth
1 | Cc1ccc(/C=C/C(=O)c2ccc(NC(=O)CSc3nnc(-c4c[nH]c5ccccc45)n3-c3ccccc3)cc2)cc1 | 83.7%
2 | O=C(CSc1nnc(-c2ccc3nc(-c4ccccc4)[nH]c3c2)o1)Nc1ccc(Br)cc1 | 52.3%
3 | O=C(CNc1nc(-c2ccccc2)cs1)Nc1ccccc1 | -30.7% (active)
4 | O=C(/C=C/Nc1ccc(F)cc1F)c1ccc2c(c1)Nc1ccccc1S2 | 77.5%
5 | COc1cc(Cn2c(C(F)(F)F)cc3c(Cl)ncnc32)ccn1 | 10.7%
6 | COc1ccc(-c2cc(C(=O)N=Nc3c(O)[nH]c4ccc(F)cc34)c3ccccc3n2)cc1 | 6.12% (active)
7 | O=C(Nc1ccccc1)Nc1nc2ccccc2s1 | 79.5%
8 | O=C(CSc1nnc(-c2ccc3nc(-c4ccccc4)[nH]c3c2)o1)Nc1ccc(Cl)cc1 | 27.4%
9 | CCOc1ccc(Nc2nc3ccccc3nc2Nc2ccc(OCC)cc2)cc1 | 67.7%
10 | CNC(=O)c1cc(-c2ccc(NC(=O)Nc3ccc(C)cc3)cc2)nc2cccnc12 | 93.3%
11 | NC(=Nc1ccc(OCCCCCCCCn2ccnn2)cc1)c1ccccc1 | 13.8%
12 | COc1ccc(-c2cc(-c3cc(C(=O)c4ccccc4)n4ccc(C)cc34)nc(N)c2C#N)cc1 | 34.4%
13 | C[C@H]1[C@H](C)CC[C@]2(COC(=O)CCC(=O)NCC#CCN3CCNCC3)CC[C@]3(C)C(=CC[C@@H]4[C@@]5(C)CCCNC(C)(C)[C@@H]5CC[C@]43C)[C@H]12 | 43.4%
14 | O=c1[nH]c2ccc(Cl)cc2cc1CSc1ccc(Nc2nccc(-c3ccc(Cl)cc3)n2)cc1 | 47%
15 | COc1ccc(-c2cc(C(=O)N=Nc3c(O)[nH]c4ccccc34)c3ccccc3n2)cc1 | -58.8% (active)
16 | COc1ccc(-c2nc(S(=O)(=O)c3ccc(C)cc3)c(S(=O)(=O)CC(=O)N(C)Cc3ccccc3)o2)cc1 | 2.89% (active)
17 | COc1ccc(C(C)=C(c2ccc(OCCCN(C)C)cc2)c2ccc(OCCCN(C)C)cc2)cc1 | -97.4% (active)
18 | COc1cc2c3c(n(CCCNCCO)c(=O)c2cc1OC)-c1nc2c(cc1C3=O)OCO2 | 1.28% (active)
19 | c1ccc(C(=C(c2ccc(OCCN3CCCCC3)cc2)c2ccc(OCCN3CCCCC3)cc2)C2CCCC2)cc1 | -94.4% (active)
20 | O=C(CSc1nnc(-c2c[nH]c3ccccc23)n1-c1ccccc1)Nc1ccc(C(=O)/C=C/c2ccc(Cl)cc2)cc1 | 79.3%
21 | COc1cnc2c(c1)C(=O)c1c-2n(CCCNC(C)C)c(=O)c2cc(OC)c(OC)cc12 | 23.1%
22 | COc1ccc(NC(=O)CSc2nnc(-c3ccc4nc(-c5ccc(Cl)cc5)[nH]c4c3)o2)cc1 | 20.5%
23 | CN(CCO)c1oc(-c2ccccc2)nc1[P+](c1ccccc1)(c1ccccc1)c1ccccc1 | -6.83% (active)
24 | CN1CCc2c(sc3ncnc(N/N=C/c4ccc5ccccc5c4)c23)C1 | 48%

What follows are compounds tested on RXF 393 renal in the same assay as above. Conditions: 10 µM.

Row | Structure (SMILES) | growth
25 | Cc1ccc(C(C)C)cc1NC(=O)c1ccccc1O | 57.3%
26 | CS(=O)(=O)Nc1ccc(-c2ccc3c(c2)ncn3-c2ccc(NC(=O)Nc3ccc(Br)cc3)cc2)cc1 | -16.8% (active)
27 | O=C(CS(=O)(=O)c1oc(-c2ccc(Cl)cc2)nc1S(=O)(=O)c1ccc(Cl)cc1)N1CCOCC1 | -76.1% (active)
28 | COc1cc(-c2nc3cc(Cl)c(Cl)cc3[nH]2)ccc1OCc1nnc(-c2ccc(Br)cc2)o1 | -77.7% (active)
29 | COc1cc(Cn2c(C(F)(F)F)cc3c(Cl)ncnc32)ccn1 | 32.9%
30 | O=C(Nc1ccccc1)Nc1nc2ccccc2s1 | 110%
31 | CNC(=O)c1cc(-c2ccc(NC(=O)Nc3ccc(C)cc3)cc2)nc2cccnc12 | 100%
32 | Cc1ccc(C(=O)Nc2ccc(-n3c(C)nc4c(cnn4-c4ccccc4)c3=O)cc2)cc1 | 87.9%
33 | C[C@H]1[C@H](C)CC[C@]2(COC(=O)CCC(=O)NCC#CCN3CCNCC3)CC[C@]3(C)C(=CC[C@@H]4[C@@]5(C)CCCNC(C)(C)[C@@H]5CC[C@]43C)[C@H]12 | 50.3%
34 | COc1ccc(-c2nc(S(=O)(=O)c3ccc(C)cc3)c(S(=O)(=O)CC(=O)N(C)Cc3ccccc3)o2)cc1 | -54.4% (active)
35 | COc1ccc(C(C)=C(c2ccc(OCCCN(C)C)cc2)c2ccc(OCCCN(C)C)cc2)cc1 | -94.6% (active)
36 | c1ccc(C(=C(c2ccc(OCCN3CCCCC3)cc2)c2ccc(OCCN3CCCCC3)cc2)C2CCCC2)cc1 | 29.1%

These compounds were tested on SF-268 CNS in the same assay as above. Conditions: 10 µM.

Row | Structure (SMILES) | growth
37 | COc1ccc(/C=C/C(=O)c2ccc(NC(=O)CN3C(=O)NC(C)(c4ccccc4)C3=O)cc2)cc1 (centres undefined) | 67.3%
38 | Cc1ccc(C(C)C)cc1NC(=O)c1ccccc1O | 55.2%
39 | CC1(c2ccccc2)NC(=O)N(CC(=O)Nc2ccc(C(=O)/C=C/c3ccc(Br)cc3)cc2)C1=O (centres undefined) | 30.9%
40 | C=C[C@@]12CN3CC[C@]1(O)[C@@](C(=O)OC)(CO2)c1[nH]c2ccccc2c1C3 | 85.3%
41 | COc1ccc(/C=C/C(=O)c2ccc(S(=O)(=O)NCCNc3nc(Nc4ccc(F)cc4)nc(N(C)C)n3)cc2)cc1 | 25.8%
42 | O=c1oc2ccccc2cc1-c1csc(N=Nc2c(O)[nH]c3ccc(Br)cc23)n1 | 51.2%
43 | O=C(CSc1nnc(-c2c[nH]c3ccccc23)n1-c1ccccc1)Nc1ccc(C(=O)/C=C/c2ccccc2Cl)cc1 | 66.5%
44 | O=C(NO)c1ccc(-c2nc3ccc4[nH]ncc4c3c3c2CCCC3)cc1 | -53.6% (active)
45 | CS(=O)(=O)Nc1ccc(-c2ccc3c(c2)ncn3-c2ccc(NC(=O)Nc3ccc(Br)cc3)cc2)cc1 | 26.4%
46 | O=C(CS(=O)(=O)c1oc(-c2ccc(Cl)cc2)nc1S(=O)(=O)c1ccc(Cl)cc1)N1CCOCC1 | 84.6%
47 | COc1cc(-c2nc3cc(Cl)c(Cl)cc3[nH]2)ccc1OCc1nnc(-c2ccc(Br)cc2)o1 | 38.6%
48 | COc1cccc(C(N)=Nc2ccc(OCCCCCCn3cncn3)cc2)c1 | 68.9%
49 | COc1cc2c3c(n(CCCn4ccnc4)c(=O)c2cc1OC)-c1nc2c(cc1C3=O)OCO2 | 42.4%
50 | Cc1ccc(/C=C/C(=O)c2ccc(NC(=O)CSc3nnc(-c4c[nH]c5ccccc45)n3-c3ccccc3)cc2)cc1 | 82.2%
51 | O=C(CSc1nnc(-c2ccc3nc(-c4ccccc4)[nH]c3c2)o1)Nc1ccc(Br)cc1 | 87.8%
52 | O=C(CNc1nc(-c2ccccc2)cs1)Nc1ccccc1 | 8.59% (active)
53 | O=C(/C=C/Nc1ccc(F)cc1F)c1ccc2c(c1)Nc1ccccc1S2 | 82.2%
54 | COc1cc(Cn2c(C(F)(F)F)cc3c(Cl)ncnc32)ccn1 | -11% (active)
55 | COc1ccc(-c2cc(C(=O)N=Nc3c(O)[nH]c4ccc(F)cc34)c3ccccc3n2)cc1 | 47.9%

Row | Structure (SMILES) | growth
56 | O=C(Nc1ccccc1)Nc1nc2ccccc2s1 | 111%
57 | O=C(CSc1nnc(-c2ccc3nc(-c4ccccc4)[nH]c3c2)o1)Nc1ccc(Cl)cc1 | 59.6%
58 | CCOc1ccc(Nc2nc3ccccc3nc2Nc2ccc(OCC)cc2)cc1 | 40%
59 | CNC(=O)c1cc(-c2ccc(NC(=O)Nc3ccc(C)cc3)cc2)nc2cccnc12 | 104%
60 | NC(=Nc1ccc(OCCCCCCCCn2ccnn2)cc1)c1ccccc1 | 72.4%
61 | Cc1ccc(C(=O)Nc2ccc(-n3c(C)nc4c(cnn4-c4ccccc4)c3=O)cc2)cc1 | 96.3%
62 | COc1ccc(-c2cc(-c3cc(C(=O)c4ccccc4)n4ccc(C)cc34)nc(N)c2C#N)cc1 | 41.2%
63 | C[C@H]1[C@H](C)CC[C@]2(COC(=O)CCC(=O)NCC#CCN3CCNCC3)CC[C@]3(C)C(=CC[C@@H]4[C@@]5(C)CCCNC(C)(C)[C@@H]5CC[C@]43C)[C@H]12 | 77.1%
64 | O=c1[nH]c2ccc(Cl)cc2cc1CSc1ccc(Nc2nccc(-c3ccc(Cl)cc3)n2)cc1 | 58.5%
65 | COc1ccc(-c2cc(C(=O)N=Nc3c(O)[nH]c4ccccc34)c3ccccc3n2)cc1 | -0.0948% (active)
66 | COc1ccc(-c2nc(S(=O)(=O)c3ccc(C)cc3)c(S(=O)(=O)CC(=O)N(C)Cc3ccccc3)o2)cc1 | 64.8%
67 | COc1ccc(C(C)=C(c2ccc(OCCCN(C)C)cc2)c2ccc(OCCCN(C)C)cc2)cc1 | -73.7% (active)
68 | COc1cc2c3c(n(CCCNCCO)c(=O)c2cc1OC)-c1nc2c(cc1C3=O)OCO2 | 19.1%
69 | c1ccc(C(=C(c2ccc(OCCN3CCCCC3)cc2)c2ccc(OCCN3CCCCC3)cc2)C2CCCC2)cc1 | -61% (active)
70 | O=C(CSc1nnc(-c2c[nH]c3ccccc23)n1-c1ccccc1)Nc1ccc(C(=O)/C=C/c2ccc(Cl)cc2)cc1 | 56.9%
71 | COc1cnc2c(c1)C(=O)c1c-2n(CCCNC(C)C)c(=O)c2cc(OC)c(OC)cc12 | 41.8%
72 | COc1ccc(NC(=O)CSc2nnc(-c3ccc4nc(-c5ccc(Cl)cc5)[nH]c4c3)o2)cc1 | 48%
73 | CN(CCO)c1oc(-c2ccccc2)nc1[P+](c1ccccc1)(c1ccccc1)c1ccccc1 | 11.4%
74 | CN1CCc2c(sc3ncnc(N/N=C/c4ccc5ccccc5c4)c23)C1 | 68.9%

From PubChem BioAssay (NCI)
